# Source: PMC4336329 (PLoS ONE, 2015)
# Hit rate of the full screen: of about 310,000 compounds, about 14,000 (4.5%) showed an effect of 50% or more. The effect is printed as a negative number. This is one part of a sample in which strong results are shown more often than they occur.
# Molecular target: human ether-à-go-go-related gene (hERG) potassium channel (human, UniProt Q12809)
# Test: primary screen, population patch clamp on CHO cells stably expressing hERG; higher = less effect of the substance
# 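Further: peak tail current of the secondary pulse compared with the same well before compound.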
# human ether-à-go-go-related gene (hERG) potassium channel, sequence (Q12809 whole entry, looked up): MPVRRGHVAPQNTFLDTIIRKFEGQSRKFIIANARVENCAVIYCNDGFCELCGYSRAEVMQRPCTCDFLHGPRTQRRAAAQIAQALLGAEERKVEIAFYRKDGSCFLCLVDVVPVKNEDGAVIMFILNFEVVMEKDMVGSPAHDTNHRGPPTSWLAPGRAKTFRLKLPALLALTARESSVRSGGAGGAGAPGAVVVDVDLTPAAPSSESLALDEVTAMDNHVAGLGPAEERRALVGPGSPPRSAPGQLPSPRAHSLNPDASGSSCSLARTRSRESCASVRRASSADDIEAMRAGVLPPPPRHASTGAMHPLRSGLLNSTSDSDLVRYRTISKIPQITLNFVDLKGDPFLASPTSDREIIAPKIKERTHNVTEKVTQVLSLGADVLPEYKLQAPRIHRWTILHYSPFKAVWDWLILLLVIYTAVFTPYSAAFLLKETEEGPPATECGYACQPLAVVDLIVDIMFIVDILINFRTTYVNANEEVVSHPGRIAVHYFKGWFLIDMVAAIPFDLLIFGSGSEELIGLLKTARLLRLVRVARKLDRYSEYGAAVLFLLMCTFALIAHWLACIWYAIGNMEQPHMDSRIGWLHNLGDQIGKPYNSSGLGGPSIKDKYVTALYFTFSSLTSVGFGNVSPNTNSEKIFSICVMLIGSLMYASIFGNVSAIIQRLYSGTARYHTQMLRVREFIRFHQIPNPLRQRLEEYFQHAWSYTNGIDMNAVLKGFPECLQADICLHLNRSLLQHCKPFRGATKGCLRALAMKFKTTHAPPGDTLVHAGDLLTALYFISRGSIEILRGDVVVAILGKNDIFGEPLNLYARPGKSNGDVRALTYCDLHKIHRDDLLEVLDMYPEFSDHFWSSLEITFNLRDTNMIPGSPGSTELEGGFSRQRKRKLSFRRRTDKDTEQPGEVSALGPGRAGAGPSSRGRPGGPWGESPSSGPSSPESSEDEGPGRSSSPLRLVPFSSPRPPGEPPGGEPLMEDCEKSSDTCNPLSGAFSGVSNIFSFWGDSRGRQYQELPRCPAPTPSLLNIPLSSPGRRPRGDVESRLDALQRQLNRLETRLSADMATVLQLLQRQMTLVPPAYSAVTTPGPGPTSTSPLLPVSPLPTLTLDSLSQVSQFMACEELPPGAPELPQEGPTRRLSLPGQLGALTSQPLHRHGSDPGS
row,Structure (SMILES),"hERG current change (%, negative = inhibition) at 10uM [%]"
1,Cc1cccc(C)c1NC(=O)CNC(=O)C(Cc1ccccc1)NC(=O)c1ccccc1 (stereo not shown),13.5
2,CCCCc1nc(Cl)c(C#N)c2c1CSC(C)(C)C2,-13.1
3,CC(C)Nc1nc(NC(C)C)nc(OCCOC(=O)Nc2ccccc2)n1,-24.5
4,Cc1ccc(-c2csc(N(CCCN3CCOCC3)C(=O)c3ccco3)n2)cc1.Cl,-19.1
5,O=[N+]([O-])c1cnn(-c2nc(-c3ccccc3)cc(C(F)(F)F)n2)c1,8.82
6,CCN(C(=O)COC(=O)c1cc(Cl)ccc1OC)c1c(N)n(Cc2ccccc2)c(=O)[nH]c1=O,4.46
7,CCOc1ccc2c(c1)sc1nc(C(=O)OC)cc(=O)n12,-12.9
8,O=C(N/N=C/c1cccnc1)c1ccc(CN2c3cccc4cccc(c34)S2(=O)=O)cc1,5.22
9,O=C(Cc1c(F)cccc1Cl)NCCc1c[nH]c2ccccc12,8.99
10,CC(C)C1N=C2c3ccccc3N=C(SCC(=O)c3ccc(O)c(O)c3)N2C1=O (stereo not shown),-23.1
11,CCOC(=O)CN1C(=O)N[C@@H](c2cccs2)C(C(=O)OC)=C1C,-11
12,O=C(c1cc2ccccc2cc1O)N1CCN(c2ccc([N+](=O)[O-])cc2)CC1,-40.3
13,CCCOC(=O)c1ccccc1C(=O)OCCC,-3.24
14,OC1(c2ccccc2)CN(c2ccccc2)C2=[N+]1CCS2.[Br-] (stereo not shown),-28.1
15,Cc1ccc(N2CCN(c3ccc(NC(=O)CCC(=O)O)cc3)CC2)cc1,19.6
16,CC(=O)N1CCN(C(=O)c2cc(=O)c3ccccc3o2)CC1,26.2
17,CCOC(=O)N1CCN(C(=O)/C(=C\c2ccc(SC)cc2)NC(=O)c2ccccc2)CC1,-78.5
18,CC1CCCCC1NC(=O)C1CCN(c2c3c(nc4ncnn24)CCC3)CC1 (stereo not shown),4.49
19,CS(=O)(=O)c1ccc(-c2cccc(NC(=O)COc3ccc(Cl)cc3)c2)nn1,6.7
20,CCC(=O)c1ccc(OCC(O)CNCc2ccc(F)cc2)cc1 (stereo not shown),-52.2
21,Cc1cc(F)ccc1S(=O)(=O)NCC(c1ccc2c(c1)OCO2)N1CCOCC1 (stereo not shown),-16.8
22,COc1cccc(CC2(CO)CCN(S(=O)(=O)N(C)C)CC2)c1,11.9
23,Cc1ccc(Cn2nnnc2CN2CCC(n3nnc4cc(C(F)(F)F)ccc43)CC2)cc1,2.84
24,CCCOC(=O)c1ccc(NC(=O)/C=C/c2cccs2)cc1,0.453

row,Structure (SMILES),"hERG current change (%, negative = inhibition) at 10uM [%]"
1,COC(=O)c1ccc(CNCC(O)COc2ccc(-c3ccccc3)cc2)cc1 (stereo not shown),13.1
2,CC(C)CCN1C(=O)c2ccc(C(=O)NCC3CCCO3)cc2C1=O (stereo not shown),-8.48
3,CC(C)Cn1c(N)c(C(=O)COC(=O)c2ccccc2Cl)c(=O)n(C)c1=O,-41.7
4,Nc1nnc(SCCCC(=O)c2ccc(Br)cc2)s1,26.5
5,CN(C(=O)CC1C(=O)NCCN1Cc1c(F)cccc1Cl)C1CCOCC1 (stereo not shown),17.9
6,CCn1nc(NS(=O)(=O)c2ccccc2)c2cc3cc(C)ccc3nc21,3.38
7,COc1cc(Cl)c(CN2CCCC(CO)(Cc3cccc(Cl)c3)C2)cc1OC (stereo not shown),-45.6
8,COCCNC(=S)N(Cc1cccnc1)Cc1ccc(OC)c(OC)c1.O=C(O)C(=O)O,9.52
9,CCOc1ccc(NC(=O)CN(C)C(=O)c2ccc(N3CCCC3)c([N+](=O)[O-])c2)cc1OCC,-49.1
10,Cc1cccc(-c2nc(=S)c3c(n2Cc2ccco2)CCCC3)c1,7.14
11,COc1cccc(CNC(=O)CSc2nc3ccc(C)cc3[nH]2)c1,6.22
12,COc1cc(CNCCc2ccccc2)cc(Cl)c1OCc1ccccc1.Cl,-18.7
13,CCc1nnc(NC(=O)CN2CCN(Cc3ccc(C)cc3)CC2)s1,-57.6
14,COc1cccc(-c2cccc(NC(=O)C3CCN(Cc4cccc(C)n4)CC3)c2)c1,-80.1
15,CC(CNC(=O)CCC(=O)N1CCOc2ccc(Cl)cc21)c1ccccc1 (stereo not shown),-40.6
16,C=CCOc1ccc(CNn2cn[nH]c2=S)cc1OCC,12.7
17,CC(C)CCNC(=O)C(c1ccncc1)N(Cc1cccs1)C(=O)Cn1nnc(-c2ccc(F)cc2)n1 (stereo not shown),-8.51
18,COc1cccc(NC(=O)CN2CCC(C)CC2)c1,1.52
19,COc1ccc(/C=C2\CCn3c2nc2cc(C(=O)O)ccc2c3=O)cc1,9.07
20,O=S(=O)(c1ccccc1)N(CC1CO1)c1cc(Cl)ccc1Cl (stereo not shown),14.2
21,Cc1cccc(-c2nc(CN3CCCC(C(=O)NC4CCCCCC4)C3)c(C)o2)c1 (stereo not shown),-69.8
22,CCOC(=O)/C(C#N)=C/c1cccc(C)c1,12.6
23,CC1CCCCC1NC(=O)c1cc2c(=O)n3ccccc3nc2n1C (stereo not shown),4.32
24,Cc1ccc(C(C)C)c(OCCCCN2CCNCC2)c1.O=C(O)C(=O)O,-6.77

row,Structure (SMILES),"hERG current change (%, negative = inhibition) at 10uM [%]"
1,CC(=O)NC(Cc1cc(C)ccc1C)C(=O)N1CCN(C(=O)c2ccccc2Br)CC1 (stereo not shown),-0.358
2,CC(CCc1ccccc1)NC(=O)CN1CCN(c2ccc(O)cc2)CC1 (stereo not shown),-37.1
3,NS(=O)(=O)c1ccc(CCNC(=O)c2ccc(OCC3CCCO3)cc2)cc1 (stereo not shown),19.9
4,C/C(CC(=O)NC1CCCCCC1)=N\NC(=O)c1cnccn1,2.01
5,COc1ccc(C2(C)NC(=O)N(CC(=O)Nc3ccc(S(=O)(=O)N4CCCC4)cc3)C2=O)cc1 (stereo not shown),-2.91
6,Cc1ccc(NC(=O)c2sc3ccccc3c2Cl)nc1,8.87
7,CCN1CCN(c2ccc(S(=O)(=O)N3CCCCC3)cc2NC(=O)c2cccc(C(F)(F)F)c2)CC1,-46.7
8,COc1ccc(C)cc1NC(=O)C1CCCN1S(=O)(=O)c1ccc2c(c1)CCC(=O)N2 (stereo not shown),-50.8
9,CN(C)C=O.O=C(NCCc1ccccc1)c1oc2ccccc2c1COc1ccccc1,12.4
10,CC(C)OCCCNC(=O)c1ccc(Br)cc1,-8.3
11,CN(C)c1ccc(/C=N/NC(=O)CCC(=O)NCc2ccccc2)cc1,11.3
12,O=C(O)C(=O)O.c1ccc(-c2ccccc2OCCCN2CCCC2)cc1,-65
13,CCC(c1nnnn1CCOC)N1CCN(Cc2ccccc2OC)CC1.Cl (stereo not shown),-6.05
14,CN(CCc1ccccn1)Cc1ccc(Cl)cc1Cl,-64.3
15,[O-][n+]1onc2c1CCC1N(O)C(c3ccccc3)CC21O (stereo not shown),14.7
16,O=C(N/N=C/c1cccnc1)c1ccccc1OCc1cccc(Br)c1,-17.1
17,CN(C)c1ccc(/C=C/c2cc[n+](C)cc2)cc1.[I-],2.73
18,COc1ccc(CN(C)C(=O)COC(=O)c2ccc3c(c2)OCO3)cc1OC,-3.84
19,O=C(Nc1ccc(N2CCN(C(=O)c3ccc(Cl)cc3)CC2)cc1)c1cc2ccccc2o1,-0.396
20,CCn1c(SCC(=O)NC2CCCC2)nnc1-c1ccoc1C,14
21,COc1ccccc1N1CCN(C(=O)CSc2nc3ncnc(N)c3[nH]2)CC1,21.3
22,Cc1ccc(-n2[nH]c(C)c(/C=N/c3ccccn3)c2=O)cc1,2.58
23,O=C(NCc1cccnc1)c1cc2nc(-c3ccc4c(c3)OCO4)cc(C(F)(F)F)n2n1,3.07
24,COc1ccc(C2=CC(c3ccc(C)cc3)n3nnnc3N2)cc1 (stereo not shown),-6.67

row,Structure (SMILES),"hERG current change (%, negative = inhibition) at 10uM [%]"
1,CCN1CCN(C(=S)c2ccc(O)cc2)CC1,11
2,O=C(CCNC(=O)N1CCn2c1nc1ccccc12)NCc1ccc(F)cc1,-6.29
3,Cc1cc(N2CCN(C(=O)Nc3ccc(F)cc3F)CC2)c2ccccc2n1,-72.2
4,Cc1cccc(OCC(=O)NCc2ccccc2)c1,13.6
5,O=c1[nH]c(SCc2ccccc2)nc2ccsc12,5.3
6,COc1ccccc1N1C(=O)c2ccc(C(=O)Nc3ccc(F)cc3)cc2C1=O,1.07
7,CC(Sc1ccc(Cl)cc1)C(=O)NCC(c1ccco1)N1CCCCC1 (stereo not shown),-54.1
8,COC(=O)c1ccc(C2Nc3ccc(/C(C)=N/NC(=O)C(OC)c4ccccc4)cc3C3C=CCC32)cc1 (stereo not shown),-76.2
9,Cc1cc(C)n(-c2nc(NCCCN(C)C)c3c4c(sc3n2)COC(C)(C)C4)n1,-14.1
10,O=C(OCc1nnc(-c2ccc([N+](=O)[O-])cc2)o1)C1CCN(C(=O)c2ccc(F)cc2)CC1,-76
11,CN(C)C(=O)c1nc2ccc(Cl)cn2c1CN1CCCC(OCc2ccccc2)C1 (stereo not shown),-36.2
12,Cc1ccc(C(C(=O)NCc2ccco2)N(C(=O)Cc2cccs2)c2cccnc2)cc1 (stereo not shown),20.4
13,Cc1cccc(-c2nc(CN3CCCC(C(=O)NC4CCCC4)C3)c(C)o2)c1 (stereo not shown),-76.3
14,Cc1ccc2c(c1)N(CCCC(=O)Nc1cccc(C(F)(F)F)c1)C(=O)CO2,12.9
15,CC1(C)CC(=O)C2=C(C1)N(CCN1CCOCC1)C1=C(C(=O)CC(C)(C)C1)C2c1ccc(Cl)cc1,-34.1
16,COc1ccc(C(=O)Nc2ccc3nc(N4CCN(C)CC4)cc(C)c3c2)c(OC)c1,-0.388
17,COc1ccc(-c2occ(C(=O)O)c2C(=O)O)cc1,-3.07
18,Nc1nc2n(n1)C(c1cccs1)CC(c1ccc(F)cc1)N2 (stereo not shown),-33.9
19,CCOc1cccc(C(=O)NC(=S)Nc2cccc(C)c2)c1,6.87
20,CN(CC(=O)NCc1cccnc1)S(=O)(=O)c1ccc(F)cc1,21.3
21,COc1cc2c(cc1OC)C(c1cccs1)N(C(=O)c1cccc(S(=O)(=O)N(C)C)c1)CC2 (stereo not shown),-70.7
22,Cc1oc(-c2ccc(Cl)cc2)nc1CN1CCC(C(=O)NCc2cccnc2)CC1,-65.9
